The values below come from PubChem BioAssay AID588852 (The Scripps Research Institute Molecular Screening Center, 2011).

The whole screen tested about 360,000 compounds, of which about 4,600 (1.3%) were called active. This excerpt belongs to a sample that is enriched for actives. Unmarked numbers belong to inactive results.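 The calls were made as follows: active = percent inhibition above its own plate's cutoff, namely the mean of that plate's compound wells plus 3 SD; inactive = the rest.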

In the test the target is Muscarinic acetylcholine receptor M1 (Homo sapiens) (UniProt P11229). Kind of test: human M1 muscarinic receptor antagonists, primary screen, CHO-K1 cells, Fluo-8 calcium fluorescence, 1536-well (AID 588852).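 Also: peak over basal fluorescence ratio during 140 s after agonist addition; 0% = ACh EC80 plus DMSO and 100% = DMSO alone without agonist.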 Particulars: CHO-K1 hM1, Fluo-8 calcium fluorescence, ACh EC80 antagonist; at 3 µM; hits give high values.
Sequence of Muscarinic acetylcholine receptor M1 (Homo sapiens) (P11229 whole entry, looked up): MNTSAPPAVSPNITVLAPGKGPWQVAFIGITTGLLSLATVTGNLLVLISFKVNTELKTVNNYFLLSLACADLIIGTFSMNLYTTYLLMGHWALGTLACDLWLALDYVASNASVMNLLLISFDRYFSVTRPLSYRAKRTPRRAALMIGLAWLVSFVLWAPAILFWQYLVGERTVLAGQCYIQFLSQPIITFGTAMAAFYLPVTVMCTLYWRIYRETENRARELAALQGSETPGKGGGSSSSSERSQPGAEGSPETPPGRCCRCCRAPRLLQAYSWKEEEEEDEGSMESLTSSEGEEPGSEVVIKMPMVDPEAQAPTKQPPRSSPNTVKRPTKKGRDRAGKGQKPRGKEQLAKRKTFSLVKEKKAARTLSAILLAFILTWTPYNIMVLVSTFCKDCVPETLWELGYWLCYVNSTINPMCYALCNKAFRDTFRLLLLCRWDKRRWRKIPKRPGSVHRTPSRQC
`CCOC1CS(=O)(=O)CC1OCC` (stereo not drawn): the inhibition is -4.01%.

`Cn1nc(C(F)(F)F)c(C(=O)Nc2cccc(C(F)(F)F)c2)c1SCc1ccc(Cl)cc1`: the inhibition is 45.3% (active).

`CC(=O)c1nn(-c2ccccc2)c(=Nc2ccccc2)cc1C`: the inhibition is 2.25%.

As for `CN(CC1CCCN(CCc2cccc(C(F)(F)F)c2)C1)C(=O)c1ccc2nc[nH]c2c1` (stereo not drawn), the inhibition is 84.4% (active).

`COc1ccccc1NC(=S)N1CCN(C(c2ccccc2)c2ccccc2)CC1`: the inhibition is 53.1% (active).

As for `CN1CCN(c2ccc([N+](=O)[O-])c(Sc3nc4ccccc4[nH]3)c2)CC1`, the inhibition is -0.69%.

For `COc1ccc(/C=C2\SC(=S)N(CCC(=O)N3CCOCC3)C2=O)cc1OC`, the inhibition was -11%.

In the case of `CCOc1ccc(C(=O)Nc2ccc(S(=O)(=O)Nc3cc(C)on3)cc2)cc1`, the inhibition was 0.49%.

In the case of `COc1ccccc1CNc1nc(Nc2ccccc2Cl)c2sccc2n1`, the inhibition was 30.1% (active).

`COc1ccc(C(CCN(Cc2ccc(OC)c(OC)c2)C(=O)CCl)c2ccccc2)cc1` (stereo not drawn): the inhibition was -0.77%.

For the compound `CCCCNc1c(-c2ccc(OC)c(Sc3ccc(OC)cc3)c2)nc2ccc(Cl)cn12`, the inhibition is 19.9%.

For `COc1cc(NC(=O)COc2ccccc2Cl)ccc1NC(=O)C(C)C`, the inhibition was 6.01%.

In the case of `COc1ccc(-c2csc3ncnc(N4CCN(S(=O)(=O)c5ccccc5C#N)CC4)c23)cc1`, the inhibition is -2.61%.

Consider `c1ccc(Cc2c(-c3ccco3)nc3c4ccccc4ccn23)cc1`, for which the inhibition was -25.9%.

Consider `CC(=O)NS(=O)(=O)c1ccc2c(c1)Cc1cc(S(=O)(=O)NC(C)=O)ccc1-2`, for which the inhibition was -13.4%.

Take `CSc1nc2sc3c(c2c(=O)[nH]1)CCc1ccccc1-3`: the inhibition was -1.53%.

For `CC(C)C1CC2=C(C(=O)OC(C)(C)O2)C(c2ccc(F)cc2)O1` (stereo not drawn), the inhibition was -37.3%.

On to `OC[C@@H]1CN(Cc2cccs2)C[C@H](n2cnc3c(NC4CCCC4)ncnc32)O1`, for which the inhibition is -11.8%.

For `CC(=O)c1cccc(NC(=S)N2CCN(S(C)(=O)=O)CC2)c1`, the inhibition is -7.9%.

With `CN(CC(=O)Nc1ccc(F)cc1)CC(=O)Nc1ccc(Cl)c(S(=O)(=O)N2CCOCC2)c1`, the inhibition is -20.8%.

As for `CS(=O)(=O)c1ccccc1C(=O)Nc1ccc2sccc2c1`, the inhibition is -10.3%.

With `COc1cc(CN2CCCC(C(=O)c3ccc(SC)cc3)C2)cc(Cl)c1O` (stereo not drawn), the inhibition was -1.81%.

For `N=c1c2c3c(sc2nc2n1CCCCC2)CCCC3`, the inhibition was 89.3% (active).

On to `COc1ccccc1N1CCN(CC(=O)NCCc2ccc(S(N)(=O)=O)cc2)CC1`, for which the inhibition was 4.39%.

With `C=CCSc1nsc(NC(=O)Nc2cccc(C(C)=O)c2)n1`, the inhibition is 38.7% (active).

`O=S1(=O)CCN(Cc2ccccc2)CC1`: the inhibition was -8.4%.

Consider `CCOC(=O)c1[nH]c2ccc(C)cc2c1N=C(C)N(C)C`, for which the inhibition is 33.5% (active).

Regarding `CSc1ccc(CN2C(=O)NC3(CCCCCC3)C2=O)cc1`, the inhibition was 8.79%.

Turning to `CCC1C(=O)NCCN1C(=O)c1ccc2nc(Cc3ccc(OC)cc3)oc2c1` (stereo not drawn), the inhibition is -5.11%.

Turning to `Cc1occc(=O)c1OCc1ccc(F)cc1`, the inhibition was -6.78%.

Turning to `CCN(CCCCOC(=O)c1ccc(OC)c(OC)c1)C(C)Cc1ccc(OC)cc1` (stereo not drawn), the inhibition was 91.6% (active).

Turning to `Cc1cccc(NS(=O)(=O)c2ccc([N+](=O)[O-])cc2)n1`, the inhibition is -16.4%.

For `O=C(O/N=C(/c1ccccc1)c1ccncc1)c1ccccc1[N+](=O)[O-]`, the inhibition was 0.78%.

As for `CC(C)OCCCNc1ncnc2c1[nH]c1ccc(F)cc12`, the inhibition is 49.6% (active).

As to `C[C@H]([C@@H](O)[C@@H](O)[C@@H](C)C(C)(C)C)[C@H]1CC[C@H]2C3CC[C@H]4C[C@H](OS(=O)(=O)O)[C@@H](OS(=O)(=O)O)C[C@]4(C)[C@H]3CC[C@]12C` (stereo partly drawn), the inhibition was -9.61%.

`COc1ccccc1N1CCN(c2ncnc3sc(C)c(-c4ccccc4)c23)CC1`: the inhibition was -8.38%.

In the case of `Nc1ncnc2c1ncn2[C@@H]1O[C@H](C(=O)NS(=O)(=O)c2c(Cl)nc3sccn23)[C@@H](O)[C@H]1O`, the inhibition was -32.1%.

As for `CC(=O)Nc1ccc(CN2CCC(Oc3ccc(C(=O)N4CCCC4)cc3)CC2)cc1`, the inhibition was 53.8% (active).

Turning to `C=CCOC(=O)C1=C[C@@H](c2ccc3c(c2)OCO3)C[C@@H](OCCCCO)O1`, the inhibition is -1.17%.

Regarding `OCCc1ccc(NCCc2ccco2)cc1`, the inhibition was 0.71%.

Regarding `O=C(O)C(c1ccccc1)C1(O)CCCCC1` (stereo not drawn), the inhibition was -17.6%.

As for `CCOC(=O)[C@H]1[C@H]2COc3ccc(Br)cc3[C@@H]2N2C(=O)CN(C)C(=O)[C@@]12C`, the inhibition was -4.45%.

Take `COC(=O)c1ccc(COC(=O)c2cnc(Cl)c(Cl)c2)cc1`: the inhibition is -11.6%.

For the compound `CC(C(=O)NC1CCCCC1)N1C(=O)c2cccc3cccc1c23` (stereo not drawn), the inhibition was 8.39%.

Regarding `CNS(=O)(=O)c1cnccc1N1CCN(c2cccc(C)c2)CC1`, the inhibition is -21.3%.

Regarding `Cn1c2ccccc2c2c(C(=O)N3CCN(c4ccc(F)cc4)CC3)cn(C3CCCC3)c(=O)c21`, the inhibition is 29.7% (active).

As to `CC(=O)N1c2ccc(S(=O)(=O)N3CCCC(C(=O)Nc4ccc(C)cc4C)C3)cc2CC1C` (stereo not drawn), the inhibition was -10.3%.

Regarding `Cc1csc2nc(COC(=O)c3cccc(N(C)C)c3)cc(=O)n12`, the inhibition was 6.38%.

For the compound `COc1ccc(CC2(CO)CCN(Cc3cnn(C)c3)CC2)cc1`, the inhibition is 1.8%.

For the compound `CC(C)c1nc2oc3c(N4CCN(C)CC4)ncnc3c2c2c1CCC2`, the inhibition is -4.82%.

On to `CN(C)CCCCCN(C)Cc1cc2ccccc2o1`, for which the inhibition is -3.73%.

Regarding `O=C(CC1CCCCC1)Nc1c2c(nn1-c1ccc(F)cc1)CS(=O)(=O)C2`, the inhibition was 104% (active).

For the compound `CCN1C(=O)C(C(=O)NC(C)c2ccccc2)C2CC1(C)Oc1ccccc12` (stereo not drawn), the inhibition is -3.28%.

Take `CCOC(=O)c1[nH]c2ccc(OC)cc2c1NC(=O)N1CCOCC1`: the inhibition was -21.5%.

Regarding `COc1ccccc1-c1cnn2c(N3CCOCC3)cc(C)nc12`, the inhibition is -0.68%.

Consider `Cc1ccc(C(=O)OCC(=O)N2CCCCCC2)cc1S(=O)(=O)N1CCOCC1`, for which the inhibition is -0.5%.

Regarding `COc1ccc(NC(C(=O)Nc2cccc(C(C)=O)c2)c2ccccc2)cc1` (stereo not drawn), the inhibition is -3.24%.

In the case of `CN(C)CCOCCOc1ccc(Cl)c2ccccc12`, the inhibition was -1.32%.

As to `CCOC(=O)[C@H]1Nc2ccc(Cl)cc2[C@@H]2[C@H]1C1CC(c3ccccc31)N2C(=O)OCc1ccccc1` (stereo partly drawn), the inhibition was 6.68%.

For the compound `CCc1nc2c(OCc3ccc(F)c(F)c3)cccn2c1N(C)C(=O)c1ccco1`, the inhibition is -7.6%.

In the case of `Cc1ccc(-c2nc3ccc(Br)cn3c2Cc2ccccc2C(F)(F)F)cc1`, the inhibition is -2.72%.

On to `CN(C)N(C)C(=O)C(O)(c1ccccc1)c1ccccc1`, for which the inhibition was 17.7%.

`CCCC(O)(c1ccc(OC)cc1)C(CN(C)C)c1ccccc1` (stereo not drawn): the inhibition was -7.01%.

As for `c1ccc(-c2ccccc2OCCN2CCCCC2)cc1`, the inhibition is 33.7% (active).

On to `CC(C)c1nc2sc3c(c2c(=O)n1N)CC(C)(C)OC3`, for which the inhibition is -0.09%.

For the compound `Cc1ccc(C(=O)NC(C)C(c2cccs2)N2CCOCC2)cc1C` (stereo not drawn), the inhibition was -6.99%.

As to `CC/C(=N\NC(=S)NC(C)C)c1ccc(OC(F)F)cc1`, the inhibition was 8.57%.

Take `COc1ccc(S(=O)(=O)Nc2cccnc2)c(Cl)c1Cl`: the inhibition was 9.26%.

In the case of `CN1C=CC=C/C1=C1\SC(=S)N(Cc2ccccc2)C1=O`, the inhibition was 19.7%.

As to `COc1ccc(CNS(=O)(=O)c2ccc(NC(=O)N3CCCCC3)cc2)cc1`, the inhibition was 33.3% (active).

On to `Cc1ccc2nc(NC(=O)CSc3nc(=O)n(CCCN(C)C)c4c3CCC4)sc2c1`, for which the inhibition was 8.16%.

Take `Cc1cc(OCCN2CCCC2)ccc1C(C)C`: the inhibition is -3.45%.

With `COc1ccc(C(C(=O)NC2CCCCC2)N(C(=O)Cc2c[nH]c3ccccc23)c2ccccc2)cc1OC` (stereo not drawn), the inhibition is -2.89%.

As to `CC(C)N1CCC(N2CCN(Cc3cccnc3)CC2CCO)CC1` (stereo not drawn), the inhibition is -8.8%.

Turning to `COc1ccccc1N(CC(=O)Nc1c(C)n(C)n(-c2ccccc2)c1=O)S(=O)(=O)c1ccccc1`, the inhibition is -20.5%.

`O=C(c1ccccc1Oc1ccccc1)N1CCN(c2ccc(F)cc2)CC1`: the inhibition was 4.1%.

Take `CCCOc1ccc(F)cc1-c1cc(C(=O)Nc2ccc(F)cc2)[nH]n1`: the inhibition was 34.5% (active).

`COc1ccc(-c2[nH]ncc2CN(C)Cc2cccnc2)c(F)c1`: the inhibition was -0.76%.

As for `Cc1cc(C)n2nc(C(=O)OCC(=O)N(CCC#N)c3ccc(F)cc3)nc2n1`, the inhibition was -14.2%.

In the case of `COc1ccc(C2c3c(C)nn(-c4ccccc4)c3NC(=O)N2c2ccccc2)cc1` (stereo not drawn), the inhibition was -12.4%.

For the compound `COc1ccc(CN2CCCC(C(=O)c3ccc(Cl)cc3)C2)cc1Cn1cncn1` (stereo not drawn), the inhibition was 75.4% (active).

As to `O=C(Nc1ccc2c(c1)OCCO2)C(C1CC1)N1CCC(Cc2ccccc2)CC1` (stereo not drawn), the inhibition was 34.6%.

On to `O=C(NCC(=O)N(CC1CCCO1)C(C(=O)NC1CCCCC1)c1ccccc1)c1ccco1` (stereo not drawn), for which the inhibition is -7.84%.

Consider `Cc1ccccc1NC(=O)CSC1=NCCN1`, for which the inhibition is -2.31%.

As for `CCOc1ccc(CN(Cc2ccco2)C(c2cccs2)c2nnnn2C(C)(C)C)cc1` (stereo not drawn), the inhibition is 18.8%.

On to `Cc1c(C)n(Cc2ccc(Cl)cc2)c2ccc(C(=O)NCCCN3CCOCC3)cc12`, for which the inhibition is 12.4%.

Regarding `CC12CCC(=O)C=C1CCC1C2C(O)CC2(C)C1CCC2(O)C(O)CO` (stereo not drawn), the inhibition was -14.1%.

Consider `COc1ccc(C2CC(c3cccs3)=NN2C(=O)CSc2nnc(N)s2)cc1OC` (stereo not drawn), for which the inhibition was 48.8% (active).

Usually inhibition stands for the drop in the measured response relative to a control, in per cent.
